# Experimental data from PubChem BioAssay (NCATS).
# A number with no mark means an inactive call. Results filed as inconclusive are left out. Entries that show only a call come without a potency. The source made the active and inactive calls. Unless noted, calls come from the whole dose curve; as a rule, active = well fitted curve in the direction sought with a large enough effect; inconclusive = small, poorly fitted or top-dose-only effect, or another doubt; inactive = no such curve, though single readings can be large; an effect the other way counts as inactive or inconclusive.
# Key:
# [1] = Cytometric Cell-Based qHTS for Inhibitors of the mTORC1 Signaling Pathway in MEF (Tsc2-/-, p53-/-) Cells (AID 2660);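 note: Tsc2 and p53 null MEFs carrying empty vector with compound for 24 h; percent of cells above a phospho-rpS6 to PI ratio cutoff in each well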
# Summary of the method: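 Cells are plated, treated with compound for 24 hrs at 37 degree Celsius, then fixed, blocked and immunostained for phospho-rpS6 Ser235/236. Propidium iodide counterstain follows. Per-well % positive cells is derived from the PI-normalized phospho-S6 signal.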
# [2] = High Content Imaging Cell-Based qHTS for Inhibitors of the mTORC1 Signaling Pathway in MEF (Tsc2-/-, p53-/-) Cells (AID 2666); details: at 38.3 µM (top of the series);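 note: percent of cells scored positive for phospho-rpS6 Ser235/236 immunostaining by imaging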
# Summary of the method: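 Cells were plated, dosed with compound after 24 hrs, and incubated another 24 hrs at 37 degree Celsius. Fixed cells were immunostained for phospho-rpS6 Ser235/236 and counterstained, and the normalized signal was scored as % active cells against rapamycin and DMSO controls.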
# [3] = High Content Imaging Cell-Based qHTS for Inhibitors of the mTORC1 Signaling Pathway in MEF Cells (AID 2667); note: potency is the fitted concentration of half-maximal effect
# Summary of the method: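 Immunofluorescence for rpS6 phosphorylation in MEFs of Tsc2-/-, p53-/- background rescued with WT Tsc2. Compound exposure lasted 24 hrs. Inhibition was scored against rapamycin-treated control wells.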
# [4] = Cytometry Cell-Based qHTS for Inhibitors of the mTORC1 Signaling Pathway in MEF cells (AID 2668); note: potency is the fitted concentration of half-maximal effect
# Summary of the method: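 In MEFs grown in DMEM + 10% FBS, a 24 hrs compound exposure preceded imaging of phospho-rpS6 Ser235/236 by laser-scanning cytometry.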
# [5] = target: Ubiquitin carboxyl-terminal hydrolase 2 (Homo sapiens) (UniProt O75604); test: qHTS Validation Assay for Inhibitors of Ubiquitin-specific Protease USP2a Using CHOP2 as the Reporter (AID 463106)
# Ubiquitin carboxyl-terminal hydrolase 2 (Homo sapiens), sequence (O75604 whole entry, looked up): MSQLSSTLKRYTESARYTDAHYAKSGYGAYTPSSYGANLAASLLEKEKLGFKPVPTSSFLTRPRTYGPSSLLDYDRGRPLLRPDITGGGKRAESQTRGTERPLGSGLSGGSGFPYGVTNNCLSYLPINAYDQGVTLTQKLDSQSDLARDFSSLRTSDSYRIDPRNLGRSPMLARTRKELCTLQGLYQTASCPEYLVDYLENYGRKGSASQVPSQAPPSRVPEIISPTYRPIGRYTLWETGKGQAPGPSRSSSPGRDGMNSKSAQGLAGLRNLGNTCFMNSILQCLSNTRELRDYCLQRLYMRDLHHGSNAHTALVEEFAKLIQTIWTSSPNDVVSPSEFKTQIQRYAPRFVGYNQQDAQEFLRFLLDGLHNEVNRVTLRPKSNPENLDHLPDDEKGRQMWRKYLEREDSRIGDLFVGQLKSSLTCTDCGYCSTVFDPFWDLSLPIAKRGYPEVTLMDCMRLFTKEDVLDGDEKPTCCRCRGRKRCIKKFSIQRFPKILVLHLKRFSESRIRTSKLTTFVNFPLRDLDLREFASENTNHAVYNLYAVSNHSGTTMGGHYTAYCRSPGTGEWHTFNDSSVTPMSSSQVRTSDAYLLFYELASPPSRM
# Summary of the method: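 10nM USP2 core + cpd, 30min RT; add 25nM Ub-CHOP2/25nM substrate; 60min RT; FI 485/531nm. Buffer Tris pH 8.0, CaCl2, BME, CHAPS. Norm. to NEM = 100% inhibition; time-zero read flags fluorescent artifacts.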
# [6] = target: Tumor susceptibility gene 101 protein (Homo sapiens) (UniProt Q99816); test: qHTS Validation Assay for Iinhibitors of HIV-1 Budding by Blocking the Interaction of PTAP/TSG101 (AID 485342; calls by dose curve)
# Tumor susceptibility gene 101 protein (Homo sapiens), sequence (Q99816 whole entry, looked up, the tested form may be a part): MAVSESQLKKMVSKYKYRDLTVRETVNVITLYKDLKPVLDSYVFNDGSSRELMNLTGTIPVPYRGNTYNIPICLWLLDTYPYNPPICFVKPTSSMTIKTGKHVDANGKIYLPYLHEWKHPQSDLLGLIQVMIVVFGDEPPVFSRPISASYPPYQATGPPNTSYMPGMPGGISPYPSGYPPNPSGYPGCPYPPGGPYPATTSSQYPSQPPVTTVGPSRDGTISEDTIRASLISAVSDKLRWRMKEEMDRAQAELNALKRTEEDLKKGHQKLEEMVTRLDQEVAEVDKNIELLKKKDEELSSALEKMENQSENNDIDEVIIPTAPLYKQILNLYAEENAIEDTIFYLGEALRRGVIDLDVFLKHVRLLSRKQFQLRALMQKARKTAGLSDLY
# Summary of the method: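 Compound wells held the Tsg101 binding domain (10 uM) and a FITC-conjugated PTAP peptide (50 nM) in buffer at pH 7.5 containing 0.15 M NaCl and 0.01% Tween 20; polarization was recorded after 20 min, r.t.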
# [7] = target: Beta-2 adrenergic receptor (Homo sapiens) (UniProt P07550); test: qHTS validation assay of beta-arrestin-biased ligands of beta2-adrenergic receptor (AID 485366)
# Beta-2 adrenergic receptor (Homo sapiens), sequence (P07550 whole entry, looked up): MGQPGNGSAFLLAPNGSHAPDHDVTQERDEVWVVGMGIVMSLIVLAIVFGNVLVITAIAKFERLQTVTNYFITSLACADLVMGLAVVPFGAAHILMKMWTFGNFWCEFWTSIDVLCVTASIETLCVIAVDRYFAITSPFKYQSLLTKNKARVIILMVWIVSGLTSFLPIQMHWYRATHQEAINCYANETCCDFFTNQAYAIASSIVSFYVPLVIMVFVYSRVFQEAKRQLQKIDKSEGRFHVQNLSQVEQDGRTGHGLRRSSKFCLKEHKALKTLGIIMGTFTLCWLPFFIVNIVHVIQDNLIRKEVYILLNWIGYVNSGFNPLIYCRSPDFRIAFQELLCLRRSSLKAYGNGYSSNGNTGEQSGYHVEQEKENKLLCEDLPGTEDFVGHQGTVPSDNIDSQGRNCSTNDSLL
# Summary of the method: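 Values derive from curve-fitted %Activity of a luminescent beta-arrestin recruitment reporter; compounds tested up to 46 microM on Tango cells for 18 hr at 37 degrees C, 5% CO2.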
# [8] = target: Thioredoxin reductase 1, cytoplasmic (Rattus norvegicus) (UniProt O89049); test: qHTS Assay for Substrates of Mammalian Selenoprotein Thioredoxin Reductase 1 (TrxR1) (AID 488772);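 note: NADPH fluorescence in the first read after selenite addition and not the 8 min delta; a drop in NADPH fluorescence below the no-compound background marks a TrxR1 substrate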
# Thioredoxin reductase 1, cytoplasmic (Rattus norvegicus), sequence (O89049 whole entry, looked up): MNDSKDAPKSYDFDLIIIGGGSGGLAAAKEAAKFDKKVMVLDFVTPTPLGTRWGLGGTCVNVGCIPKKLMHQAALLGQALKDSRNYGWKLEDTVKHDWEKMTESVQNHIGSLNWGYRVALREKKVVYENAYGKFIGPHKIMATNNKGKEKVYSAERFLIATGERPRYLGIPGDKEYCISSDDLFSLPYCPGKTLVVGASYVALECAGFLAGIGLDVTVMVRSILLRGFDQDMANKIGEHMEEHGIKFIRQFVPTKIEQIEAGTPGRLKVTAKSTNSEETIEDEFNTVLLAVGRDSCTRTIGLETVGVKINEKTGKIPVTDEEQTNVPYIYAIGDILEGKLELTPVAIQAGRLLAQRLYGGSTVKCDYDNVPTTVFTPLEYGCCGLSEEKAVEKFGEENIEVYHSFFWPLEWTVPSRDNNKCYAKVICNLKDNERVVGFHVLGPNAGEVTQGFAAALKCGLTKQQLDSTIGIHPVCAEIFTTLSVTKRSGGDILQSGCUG
# Summary of the method: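 Quantitative HTS in Tris-HCl buffer at pH 7.5 with EDTA and Tween-20, using rat TrxR1, 400 uM NADPH and 400 uM selenite (final). A fall in initial NADPH fluorescence relative to background marked substrate behaviour.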
# [9] = target: Thioredoxin reductase 1, cytoplasmic (Rattus norvegicus) (UniProt O89049); test: qHTS Assay for Inhibitors of Mammalian Selenoprotein Thioredoxin Reductase 1 (TrxR1) (AID 488773); details: Potency: inhibition;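 note: drop in NADPH fluorescence over an 8 min run after selenite addition; nearly all actives have a fitted effect of over 40% in size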
# Summary of the method: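 Steps: enzyme (90 nM) plus NADPH (400 uM final), 5 min at ~22 deg C; compound added, 15 min; selenite (400 uM final) added; fluorescence followed for 8 min. Concentration-response curves derived from the normalized delta values.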
# [10] = target: M-phase phosphoprotein 8 (Homo sapiens) (UniProt Q99549); test: qHTS Validation Assay for Inhibitors for MPP8 Chromodomain Interactions with Methylated Histone Tails (AID 488949); note: potency is the fitted concentration of half-maximal effect; nearly all actives have a fitted effect of over 55% in size
# M-phase phosphoprotein 8 (Homo sapiens), sequence (Q99549 whole entry, looked up): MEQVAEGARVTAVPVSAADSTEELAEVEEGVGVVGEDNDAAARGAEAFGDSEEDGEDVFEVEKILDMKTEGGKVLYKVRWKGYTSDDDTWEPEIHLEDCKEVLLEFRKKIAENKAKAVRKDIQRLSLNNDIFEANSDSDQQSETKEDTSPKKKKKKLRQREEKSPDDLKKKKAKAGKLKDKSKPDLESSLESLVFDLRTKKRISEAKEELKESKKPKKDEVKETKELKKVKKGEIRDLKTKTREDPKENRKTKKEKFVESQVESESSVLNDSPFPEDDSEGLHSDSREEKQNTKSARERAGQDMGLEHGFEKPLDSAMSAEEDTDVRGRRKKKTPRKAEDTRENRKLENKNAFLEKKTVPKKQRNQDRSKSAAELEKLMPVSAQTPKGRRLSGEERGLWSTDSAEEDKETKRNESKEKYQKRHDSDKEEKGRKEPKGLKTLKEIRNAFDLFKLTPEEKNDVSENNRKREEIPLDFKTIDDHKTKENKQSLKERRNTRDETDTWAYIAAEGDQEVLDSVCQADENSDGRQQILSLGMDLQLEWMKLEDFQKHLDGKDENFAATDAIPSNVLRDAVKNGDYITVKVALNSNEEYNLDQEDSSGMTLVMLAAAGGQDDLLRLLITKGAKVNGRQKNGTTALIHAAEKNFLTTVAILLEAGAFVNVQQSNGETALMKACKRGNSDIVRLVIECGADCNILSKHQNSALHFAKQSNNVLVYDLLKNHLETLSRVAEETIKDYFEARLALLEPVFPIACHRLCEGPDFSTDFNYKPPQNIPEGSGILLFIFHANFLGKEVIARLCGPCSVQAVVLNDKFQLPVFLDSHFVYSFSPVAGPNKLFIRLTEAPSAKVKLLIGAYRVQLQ
# Summary of the method: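 Chemiluminescent proximity assay: histidine-tag capture via nickel acceptor beads, biotin peptide via streptavidin donor beads. Protein and peptide each at 50 nM, pH 7.4, with 30 min incubations at room temperature for complex formation, compound exposure and bead binding.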
# [11] = target: Chromobox protein homolog 1 (Homo sapiens) (UniProt P83916); test: qHTS Validation Assay for Inhibitors of HP1-beta Chromodomain Interactions with Methylated Histone Tails (AID 488953); note: potency is the fitted concentration of half-maximal effect; nearly all actives have a fitted effect of over 50% in size
# Chromobox protein homolog 1 (Homo sapiens), sequence (P83916 whole entry, looked up): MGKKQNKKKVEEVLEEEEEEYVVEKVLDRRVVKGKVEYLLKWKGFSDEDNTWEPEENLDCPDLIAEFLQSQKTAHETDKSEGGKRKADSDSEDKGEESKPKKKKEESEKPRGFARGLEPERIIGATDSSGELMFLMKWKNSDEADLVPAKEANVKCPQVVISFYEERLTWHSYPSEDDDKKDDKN
# Summary of the method: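 50 nM HP1-beta + 50 nM biotin-H3(1-18)K9me3, PBS pH 7.4, 0.01% Tween-20, 30 min RT; compound added, 30 min RT; AlphaScreen beads 10 ug/mL final, 30 min dark; luminescence read.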
# [12] = target: Methanococcus maripaludis chaperonin (MmCpn) (UniProt Q6LX38); test: High-Throughput Screening for Modulators of Cytosolic Chaperonin Activity: MmCpn Primary Screen (AID 488978)
# Summary of the method: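 HTRF readout (320 nm excitation, 590/665 nm emission) of ADP generated by 50 nM MmCpn hydrolysing 30 uM ATP during 10 min at 37C; compound preincubated 5 min RT.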
# [13] = target: D(1A) dopamine receptor (Homo sapiens) (UniProt P21728); test: HTS Assay for Allosteric Agonists of the Human D1 Dopamine Receptor: Primary Screen for Agonists (AID 488981)
# D(1A) dopamine receptor (Homo sapiens), sequence (P21728 whole entry, looked up): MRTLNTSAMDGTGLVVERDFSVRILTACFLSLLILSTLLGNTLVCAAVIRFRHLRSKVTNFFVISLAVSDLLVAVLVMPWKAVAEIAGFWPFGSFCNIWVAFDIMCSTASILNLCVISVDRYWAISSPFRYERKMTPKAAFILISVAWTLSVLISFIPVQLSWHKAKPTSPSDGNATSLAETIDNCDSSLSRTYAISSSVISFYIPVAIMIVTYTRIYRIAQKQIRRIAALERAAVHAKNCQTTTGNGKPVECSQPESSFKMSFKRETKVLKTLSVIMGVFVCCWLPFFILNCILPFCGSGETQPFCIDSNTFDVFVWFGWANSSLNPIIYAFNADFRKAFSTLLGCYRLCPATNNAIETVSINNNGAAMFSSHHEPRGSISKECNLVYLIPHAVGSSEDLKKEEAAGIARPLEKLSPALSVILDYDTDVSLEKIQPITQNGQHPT
# Summary of the method: (§1)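 Calcium flux in an inducible, force-coupled HEK293 Trex D1 line (overnight at 30 C): agonist mode is the 180 s kinetic read after compound; potentiator mode is the following 180 s read after dopamine at EC20.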
# [14] = target: D(1A) dopamine receptor (Homo sapiens) (UniProt P21728); test: HTS Assay for Allosteric Agonists of the Human D1 Dopamine Receptor: Primary Screen for Potentiators (AID 488982)
# Summary of the method: as §1
# [15] = target: D(1A) dopamine receptor (Homo sapiens) (UniProt P21728); test: HTS Assay for Allosteric Agonists of the Human D1 Dopamine Receptor: Primary Screen for Antagonists (AID 488983);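 note: calcium flux response to an EC80 dopamine challenge measured with no-wash dye; nearly all actives have a fitted effect of over 65% in size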
# Summary of the method: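 Cells are induced with tetracycline and incubated overnight at 30 C, then loaded with calcium dye for 30 to 90 minutes at room temperature. Compound addition is followed by a 180 s read, then an EC80 dopamine addition and another 180 s read.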
# [16] = Validation screen for small molecules that induce genotoxicity in human embryonic kidney (HEK293T) cells expressing luciferase-tagged ELG1 (AID 493106)
# Summary of the method: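 Luminescence from an ELG1-luciferase fusion serves as the read-out, rising when genetic stress elevates ELG1 protein. HEK293T reporter cells (2,000 per well) received 23 nL compound, incubated 16 hr at 37 °C, then ONE-Glo for 30 min at room temperature.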
# [17] = target: ATPase family AAA domain-containing protein 5 (Homo sapiens) (UniProt Q96QE3); test: Validation screen for small molecules that inhibit ELG1-dependent DNA repair in human embryonic kidney (HEK293T) cells expressing luciferase-tagged ELG1 (AID 493107); note: potency is the fitted concentration of half-maximal effect; nearly all actives have a fitted effect of over 70% in size
# Summary of the method: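 Luminescence from ONE-Glo, developed 30 min at room temperature, served as read-out of ELG1-luciferase levels. Beforehand, reporter HEK293T cells received 5-fluorouridine plus test compound for 16 hr at 37 °C.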
# [18] = qHTS for Inhibitors of Cell Surface uPA Generation: Validation Assay (AID 493164)
# Summary of the method: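 RAW 264.7 cells (4000/well) were plated overnight, then exposed for 18 h at 37 C, 5% CO2 to compounds in a 7-point 1:5 titration (2.45 nM–38.3 uM final). Intracellular ATP was read by ATP-Lite luminescence.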
# [19] = target: Ubiquitin carboxyl-terminal hydrolase 1 (Homo sapiens) (UniProt O94782); test: Inhibitors of USP1/UAF1: Pilot qHTS (AID 504865);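 note: rhodamine fluorescence freed from ubiquitin-rhodamine substrate followed over time; top concentration of the series differs between compounds; nearly all actives have a fitted effect of over 35% in size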
# Ubiquitin carboxyl-terminal hydrolase 1 (Homo sapiens), sequence (O94782 whole entry, looked up): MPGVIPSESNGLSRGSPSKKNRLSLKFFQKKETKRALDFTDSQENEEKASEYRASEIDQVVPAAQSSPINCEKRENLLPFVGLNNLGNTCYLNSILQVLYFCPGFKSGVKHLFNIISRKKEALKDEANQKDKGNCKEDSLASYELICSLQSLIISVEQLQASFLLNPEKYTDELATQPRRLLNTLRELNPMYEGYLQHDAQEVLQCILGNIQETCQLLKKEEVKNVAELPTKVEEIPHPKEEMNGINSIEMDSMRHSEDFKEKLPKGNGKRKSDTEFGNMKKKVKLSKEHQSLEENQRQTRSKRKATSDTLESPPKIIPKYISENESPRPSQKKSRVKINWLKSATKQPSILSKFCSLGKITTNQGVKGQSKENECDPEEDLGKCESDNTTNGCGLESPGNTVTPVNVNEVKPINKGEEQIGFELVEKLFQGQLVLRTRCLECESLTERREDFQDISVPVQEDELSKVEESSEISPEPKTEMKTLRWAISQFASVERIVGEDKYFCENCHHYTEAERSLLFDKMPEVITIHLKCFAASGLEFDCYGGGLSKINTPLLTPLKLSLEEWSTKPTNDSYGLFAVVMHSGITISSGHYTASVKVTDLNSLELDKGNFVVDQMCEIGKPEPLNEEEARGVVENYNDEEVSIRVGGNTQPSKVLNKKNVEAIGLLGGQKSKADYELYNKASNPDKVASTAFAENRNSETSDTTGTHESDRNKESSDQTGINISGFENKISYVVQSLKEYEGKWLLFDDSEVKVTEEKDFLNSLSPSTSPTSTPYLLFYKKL
# Summary of the method: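 Enzyme-free wells gave the negative control, while test wells held 1nM USP1/UAF1 preincubated with compound for 15 min at room temperature. Ub-Rho at 150nM final started the reaction, and fluorescence at 480/540 nm was recorded kinetically.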
# [20] = qHTS for Inhibitors of ATXN expression: Validation of Cytotoxic Assay (AID 588349); note: potency is the fitted concentration of half-maximal effect
# Summary of the method: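 Read-out: ATP-based luminescence (CellTiter Glo) reflecting viability of HEK293 cells after 72 hr incubation at 37 degrees C with a concentration series of each compound.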
# [21] = qHTS for Inhibitors of ATXN expression: Validation (AID 588378); note: potency is the fitted concentration of half-maximal effect; nearly all actives have a fitted effect of over 75% in size
# Summary of the method: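 After a 2 h attachment and 24 h compound incubation, HEK293-ATXN2-FFLuc wells are read for fluorescence at 405 nm excitation/525 nm emission as a viability measure, then for Bright-Glo luminescence reflecting ATXN2 expression.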
# [22] = qHTS of Trypanosoma Brucei Inhibitors: LOPAC Validation (AID 624147)
# Summary of the method: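 Enzyme and substrate buffer are dispensed first and compound is pin-transferred. ADP at 130 uM final then starts the reaction, which runs 45 min at room temperature. Detection reagent is added for 10 min before luminescence is imaged.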
# [23] = target: Glucagon-like peptide 1 receptor (Homo sapiens) (UniProt P43220); test: qHTS of GLP-1 Receptor Agonists: LOPAC Validation (AID 624148);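 note: luminescence from a luciferase reporter switched on by cAMP; higher luminescence signal means agonism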
# Glucagon-like peptide 1 receptor (Homo sapiens), sequence (P43220 whole entry, looked up): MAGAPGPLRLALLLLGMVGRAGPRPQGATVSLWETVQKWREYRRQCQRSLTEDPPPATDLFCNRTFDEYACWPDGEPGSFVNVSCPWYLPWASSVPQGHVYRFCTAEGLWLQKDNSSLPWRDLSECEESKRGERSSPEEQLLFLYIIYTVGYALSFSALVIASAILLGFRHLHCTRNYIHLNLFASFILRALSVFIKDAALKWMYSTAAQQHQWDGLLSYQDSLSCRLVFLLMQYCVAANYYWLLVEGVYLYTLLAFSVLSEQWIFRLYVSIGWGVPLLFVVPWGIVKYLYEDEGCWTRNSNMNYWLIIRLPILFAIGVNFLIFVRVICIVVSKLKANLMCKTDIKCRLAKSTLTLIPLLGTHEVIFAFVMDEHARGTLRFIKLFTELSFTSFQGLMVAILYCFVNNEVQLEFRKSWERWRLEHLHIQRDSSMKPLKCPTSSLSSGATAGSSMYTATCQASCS
# Summary of the method: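 Agonism scored as increased luciferase luminescence driven by cAMP in HEK293 clones carrying GLP-1R. Cells settled 12 hours, received compound for 4-6 hr at 37 deg C, 5% CO2, and were read after 12 min detection reagent at RT.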
compound,measurement,setting,value
O=C1c2ccccc2C(=O)c2c(NCCc3ccc(O)cc3)ccc(NCCc3ccc(O)cc3)c21,outcome,[1],inactive
same,outcome,[2],inactive
same,Potency,[3],4.65 µM (active)
same,Potency,[4],4.65 µM (active)
same,Potency,[5],inactive
same,outcome,[6],inactive
same,outcome,[7],inactive
same,outcome,[8],inactive
same,Potency,[9],inactive
same,Potency,[10],2.12 µM (active)
same,Potency,[11],1.78 µM (active)
same,outcome,[12],inactive
same,outcome,[13],inactive
same,outcome,[14],inactive
same,outcome,[15],inactive
same,Potency,[16],inactive
same,Potency,[17],14.6 µM (active)
same,outcome,[18],inactive
same,Potency,[19],inactive
same,Potency,[20],8.91 µM (active)
same,Potency,[21],8.91 µM (active)
same,outcome,[22],inactive
same,outcome,[23],inactive
